Measured values reported in ChEMBL document CHEMBL1157539, “Thousands of chemical starting points for antimalarial lead identification” (Nature, 2010).

Tests used:
Assay type in all cases: functional
Plasmodium falciparum [1] = assay: GSK_TCMDC: Inhibition of Plasmodium falciparum 3D7 in whole red blood cells, using parasite LDH activity as an index of growth. Test compounds present at 2uM
Plasmodium falciparum [2] = assay: GSK_TCMDC: Inhibition of Plasmodium falciparum Dd2 in whole red blood cells, using parasite LDH activity as an index of growth. Test compounds present at 2uM
HepG2 = assay: GSK_TCMDC: Percent inhibition of human HepG2 cell line. Test compounds present at 10uM.

SMILES | Inhibition (Plasmodium falciparum [1]) | Inhibition (Plasmodium falciparum [2]) | Inhibition (HepG2)
Cn1nc(-c2ccccc2F)c2cc(C(=O)Nc3cccnc3)sc21 | 92% | 82% | 5%
CC(NCCC1CCC(NC(=O)N[C@H](C)C(O)(c2ccccc2)c2ccccc2)CC1)c1cccc2ccccc12 (stereo not given in full) | 86% | 58% | 43%
N#Cc1cccc(Nc2nccc(Nc3ccc(Oc4ccccc4)cc3)n2)c1 | 94% | 17% | 12%
CC(CN(C)C)C(=O)Nc1ccc(-c2cccc(-c3nc4cc(C(F)(F)F)ccc4[nH]3)c2)cc1 (stereo not given) | 100% | 85% | 30%
COc1ccc(C)cc1NC(=O)CSc1nc2cccnc2n1C1CCCCC1 | 89% | 78% | 14%
COc1ccc2nccc(NC(=O)N3CCC(NCCOc4cc(F)cc(F)c4)CC3)c2n1.O=C(O)C(=O)O | 86% | 38% | 14%
O=C(Nc1ccc(Oc2ccccc2)cc1)N(Cc1ccc(-c2cccc(CN3CCNCC3)c2)cc1)C1CCN(Cc2ccccc2)CC1.O=C(O)C(F)(F)F | 93% | 53% | 10%
O=C(/C=C/c1ccc(Cl)c(Cl)c1)NCC1CCN(Cc2ccc(O)cc2)CC1.O=C(O)C(F)(F)F | 98% | 0% | 4%
CN1CCN(CC(=O)Nc2ccc(-c3cccc(-c4nc5cc(C(F)(F)F)ccc5[nH]4)c3)cc2)CC1 | 100% | 93% | 45%
CCCCCCCC/C=C\CCCCCCCC(=O)NCc1ccc(O)c(OC)c1 [OLVANIL] | 96% | 93% | 0%
COc1ccc2c(NCCc3ccccc3)cc(-c3ccccc3)nc2c1.Cl | 98% | 1% | 13%
CC(C)C[C@@H](/C=N/NC(N)=O)NC(=O)[C@H](CC(C)C)NC(=O)[C@H](CC(C)C)NC(=O)OCc1ccccc1 | 100% | 99% | 41%
Cc1nc(-c2cccc3c(NC(=O)N4CCc5cc6nccc(N7CCN(C)CC7)c6cc54)cccc23)no1.Cl | 100% | 97% | 45%
O=C(/C=C/c1ccc(Cl)c(Cl)c1)NC1CCC(CN2CCC(c3nc4cccnc4[nH]3)CC2)CC1 (stereo not given) | 100% | 2% | 7%
CCOC(=O)c1sc(C(C)Nc2ccccc2)nc1-c1ccccc1 (stereo not given) | 95% | 91% | 0%
O=C(Nc1ccc(-c2nc3ccccc3[nH]2)cc1)c1ccc([N+](=O)[O-])s1 | 100% | 77% | 83%
COc1cc(Nc2nc(N)n(C(=O)c3ccc4c(c3)OCO4)n2)cc(OC)c1OC | 90% | 40% | 60%
Cc1[nH]c(C)c(-c2ccc(CCc3ccc(F)cc3F)cc2)c(=O)c1Br | 97% | 98% | 0%
CCCC(CNCc1cccc(OC(F)(F)F)c1)CNc1cc(=O)c2ccccc2[nH]1 (stereo not given) | 100% | 95% | 0%
CN1CCC(N2CCN(Cc3cccc(-c4cccc(-c5nc6ccccc6[nH]5)c4)c3)CC2)CC1.O=C(O)C(F)(F)F | 100% | 100% | 19%
Cl.N=C(N)c1ccc(NC(=O)Cc2nc3cc(C(=N)N)ccc3[nH]2)cc1 | 87% | 81% | 4%
Cc1ccc(Nc2nc(C)cc(N3CCN(c4ccccc4)CC3)n2)cc1 | 93% | 72% | 4%
Cc1ccc(C(=O)Nc2ccc(F)cc2)cc1-c1nc(NC2CC(C)(C)NC(C)(C)C2)nc2c1ccc(=O)n2-c1c(F)cccc1F | 89% | 96% | 16%
CCc1ccccc1NC(=O)CN1CCN(c2ncnc3scc(-c4ccc(F)cc4)c23)CC1 | 83% | 62% | 6%
Cc1cc(C(=O)Nc2ccc(OCc3ccccc3)cc2)on1 | 87% | 89% | 1%
N#Cc1ccc(N(CCNS(=O)(=O)c2cc(Br)c(Cl)s2)Cc2ccccc2C(F)(F)F)cc1C(F)(F)F | 92% | 57% | 3%
Cc1cccc2nc(-c3cccc(-c4ccc(NC(=O)c5cccnc5)cc4)c3)[nH]c12 | 100% | 45% | 64%
Clc1cccc(C23N/C(=N\c4nc5ccccc5[nH]4)NC2(c2ccccc2)N/C(=N\c2nc4ccccc4[nH]2)N3)c1 (stereo not given) | 85% | 88% | 0%
NS(=O)(=O)c1cccc(-c2ccc3ncc(N4CCOCC4)nc3c2)c1 | 96% | 74% | 17%
CNC(=O)C(C)N(c1ccc(Cl)cc1)c1nc(C(C)(C)C)cs1 (stereo not given) | 99% | 98% | 0%
